In ChEMBL document CHEMBL3988442, “University of Dundee, Small-Polar-MMV Screening Library” (2021):
The whole screen tested about 48,000 compounds, of which about 13,000 (27%) showed an effect of 50% or more. The list shows a part of the results.

What follows are compounds tested on Wolbachia pipientis (assay: Anti-Wolbachia Cell-Based Screen). Details: 5 µM.
Type: functional
Parameters: scale not given: in the data most compounds retested in dose-response had high values

Structure (SMILES) | Percent Effect [%]
Cc1cccc(N(CCC(N)=O)C(=O)c2cc(-n3cccn3)ccn2)c1 | -21.32
Cc1cnc(N2CC3(CCN(S(=O)(=O)C4CC4)C3)C2)nc1.O=C(O)C(F)(F)F | -3.978
COC1COC2(CCN(C(=O)c3cscn3)CC2)C1 (stereo not given) | -7.766
O=C1N[C@@H]2CCN(C(=O)c3ccccc3)[C@@H]2C(=O)N1c1ccc(F)cc1 | 9.769
O=C(c1ccco1)N1CCC2(CCCN(c3ncc(F)cn3)C2)C1 (stereo not given) | 95.74
COC(=O)CCC(=O)N1CCc2nc(C(=O)N(C)C)sc2CC1 | -18.4
Cc1noc(CCNC(=O)c2ccc(N(C)C)c(F)c2)n1 | -15.61
CNC(=O)[C@@H]1CC[C@@H]2[C@@H](CCN2C(=O)N(C)C)O1 | -10.15
COCC1CC2(CCN(C(N)=O)CC2)CN1Cc1csc(C)n1.O=C(O)C(F)(F)F (stereo not given) | -7.067
O=C(NCC1CC1)[C@H]1CC[C@@H]2[C@@H](CCN2Cc2ccoc2)O1 | 3.009
Cc1cc(C2CCCN2Cc2ccn(C)c(=O)c2)no1 (stereo not given) | -4.327
CCc1cnc2c(c1Nc1ccncc1)c(=O)n(C)c(=O)n2C | 1.173
CCC(C)Oc1ccc(CNCCNS(C)(=O)=O)cc1Cl (stereo not given) | 97.61
Cc1ccccc1C(=O)N1CC2(COC(C)(C)OC2)C1 | -1.566
CN(C(=O)c1cccn1C)C1CCC(NC(=O)OC(C)(C)C)CC1 (stereo not given) | -22.93
CCCn1cc(-c2ccnc(NC3CCCc4ccccc43)n2)c(C)n1 (stereo not given) | 2.739
CCOc1cccc(C(=O)N2CCCn3nc(CCC(=O)O)cc3C2)c1 | -15.16
O=C1NCCCc2c1oc1ccc(O)c(CN3CCOCC3)c21 | 142.2
COc1ccc(CN[C@H]2CC[C@@]3(CCC(=O)N3)CC2)cc1.O=C(O)C(F)(F)F | 13.86
CC(C)CNC(=O)CC1OCCc2ccsc21 (stereo not given) | -17.3
O=C(Nc1ccccc1)N1C[C@@H]2OCCN(C(=O)c3ccco3)[C@@H]2C1 | 7.532
O=C(NCCn1ccnc1)N1CCCN(Cc2cccs2)CC1 | 115.6

Structure (SMILES) | Percent Effect [%]
CC(C)CN(CC(O)c1ccccc1)C(=O)Nc1nccs1 (stereo not given) | 92.63
NC(=O)c1c(NC(=O)CCCC(=O)O)sc2c1CCc1ccccc1-2 | 119.8
CC(=O)NC1CCN(c2cc(-c3ccccc3)nc3c(C)c(C)nn23)C1 (stereo not given) | -1.812
COc1ccc(C(=O)N(CCO)Cc2ccccc2)c(OC)n1 | 150.7
O=C(O)C(F)(F)F.c1ccc(C[C@H]2CN(Cc3nccs3)CC[C@@H]2OCC2CC2)cc1 | -18.04
O=C(NCCSCc1ccc(Br)s1)C1CCCN(c2cnccn2)C1 (stereo not given) | 1.609
CCN(C)C(=O)c1ccnn1-c1ccc2ccccn12 | -2.565
CCn1cc(CN2CCCN(C(=O)c3ccccc3OC)CC2)cn1 | 106.4
CC(=O)c1ccc(S(=O)(=O)Nc2cnn(C3CCOCC3)c2)cc1 | 124.1
CC(C)n1nc(Cn2cccc2)c2c1CN(C1CCOCC1)C2.O=C(O)C(F)(F)F | -6.023
Cn1nnc2c1C(COCC1CC1)CN(C(=O)[C@H]1CCCO1)C2 (stereo not given in full) | 10.79
O=C(NCc1cccc(F)c1F)c1cc(CN2CCCC(O)C2)on1 (stereo not given) | -4.232
CS(=O)(=O)NC[C@]12COC[C@H]1CN(C(=O)c1ccoc1)C2 | -2.074
CC(=O)N1C[C@@H](c2ccsc2)[C@@H]2CN(Cc3ccccc3)CC[C@@H]21 | 3.604
Cc1ccc(OCc2cccc(C(=O)N(C)C(C)CC#N)c2)cn1 (stereo not given) | -5.236
O=C(C[C@@H]1COC[C@H]2CN(Cc3ccc(F)cc3)C[C@@H]12)N1CCCCO1.O=C(O)C(F)(F)F | 6.294
O=C(c1ccc(Cl)cc1)N1CCC2(CC1)C(=O)Nc1ccccc12 | 0.2295
Clc1ccc2cccnc2c1CN1CCCC(Cn2cncn2)C1 (stereo not given) | -4.204
Cc1cc2cc(C(=O)N[C@@H]3CC[C@@H](N4CCCC4)[C@@H]3O)ccc2o1 | 117.2
Cc1csc(C2CCCCN2C(=O)c2cn[nH]c2C)n1 (stereo not given) | 83.45
Cc1cnn(CC2CN(CC(=O)Nc3nnc(C)s3)CCO2)c1 (stereo not given) | -4.997
O=C(c1ccc(-c2ccccc2)[nH]c1=O)N1CCCn2ncnc21 | 1.123

Structure (SMILES) | Percent Effect [%]
OCCOc1ccc(NCc2cccnc2)cn1 | 7.993
Cc1nn(C)c(N(C)C)c1CNC(C)COc1ccccc1F (stereo not given) | 101.5
Cn1c(CCCNc2nccnc2C#N)nc2ccccc21 | -4.565
CC(C)C(C(=O)N1CCN(Cc2ccncc2)CC1)n1cncn1 (stereo not given) | -9.917
Cc1nn(C)c(Cl)c1C1CCCN1C(=O)c1ccc(N(C)C)nn1 (stereo not given) | -10.16
COC1CCCN(c2nc(C)nc3c2CCN(Cc2ccco2)CC3)C1 (stereo not given) | -0.6049
Oc1nc(C2CC2)nc2c1nnn2C1CCN(Cc2ccoc2)CC1 | 197.8
CC(C)c1nc(CN(C)Cc2ncccc2C(=O)O)cs1 | -6.183
CC(=O)N1N=C(c2ccncc2)OC1C(=O)N(C)CCc1ccccc1 (stereo not given) | 108.6
Cc1ncsc1CCC(=O)N1CCCC[C@H](N(C)C)C1 | 4.231
CS(=O)(=O)N1CCOCC12CCN(c1nncs1)CC2 | 4.354
CNC(=O)NC(=O)CSC(C)c1ccccc1F (stereo not given) | -20.44
COc1ccccc1COCC(O)CN(C)c1ccc(C)cc1C (stereo not given) | -38.72
Cc1ncsc1C(=O)N(C)Cc1cccc(Cl)c1 | -11.93
COc1ccc(CN2CCCn3cnc(COC(C)C)c3C2)cc1.O=C(O)C(F)(F)F | 23.92
O=C(c1cc(-n2cccn2)ccn1)N1CCOc2ncccc21 | -22.54
Cc1nc2scc(C)n2c1CNc1ccc(C(=O)O)cc1 | 1.868
COc1ccc(C)cc1CC(=O)NC(CC(=O)O)c1ccc(F)cc1 (stereo not given) | 6.211
Cc1nc2ccccc2nc1CN1CCCCC1Cn1cccn1 (stereo not given) | -6.205
CNc1cc(C)nc(N2CCN(Cc3ccccc3)CC(O)C2)n1 (stereo not given) | 10.53
Cc1noc([C@@H](C)NCc2cccc(Cl)c2)c1C(=O)O.Cl | -9.594
COCc1ncc(CN2CC(Oc3c(C)cccc3C)C2)cn1 | 2.359

Structure (SMILES) | Percent Effect [%]
Cc1nn(C)c(C)c1C1CCCN1C(=O)c1cc[nH]n1 (stereo not given) | -0.5637
O=c1cc(CN2CCCC2)nc2n1CCCN(CC1CC1)C2 | 112.4
CNS(=O)(=O)CCCN1CCCC1c1cc(C)on1 (stereo not given) | -6.242
NC(=O)NC(=O)CCSCc1coc(-c2ccc(F)cc2)n1 | 75.11
CN(C)c1ncc(-c2cc(C(=O)O)n(CC3CC3)c2)cn1 | 1.495
O=S(=O)(CCNC1CCc2ncnn2C1)c1ccc(Cl)cc1 (stereo not given) | 86.02
CS(=O)(=O)N1CCCC12CCCN(C(=O)c1ccno1)C2 (stereo not given) | -3.748
O=C(CC1CCC2(CC1)CCN(Cc1cccnc1)CC2)N1CC=CC1.O=C(O)C(F)(F)F.O=C(O)C(F)(F)F | 82.49
CC(=O)NCCNC(=O)CNC1CCCN(c2ccc(C)nn2)C1 (stereo not given) | 88.86
Cc1c[nH]nc1C1CCN(C(=O)CC2CCCC2)C1 (stereo not given) | 140.5
COc1c(C)cnc(CN(C)C(=O)c2cccc(NC(N)=O)c2)c1C | 7.754
COCCN1CCN(Cc2c(C)noc2C)Cc2cccnc21.O=C(O)C(F)(F)F.O=C(O)C(F)(F)F | -0.8432
Cc1cccc(C(C)(C)CNc2cn[nH]c(=O)c2Cl)c1 | 26.78
CCS(=O)(=O)N1Cc2ncn(CC3CC3)c2C(COC)C1 (stereo not given) | 96.93
CCc1ccc(CN2C[C@@H]3COC[C@H](NS(C)(=O)=O)[C@@H]3C2)o1.O=C(O)C(F)(F)F | 136.7
COCc1n[nH]c2c1CN(C(=O)c1ccncc1)C2.O=C(O)C(F)(F)F | -2.458
CN(CC(=O)N1CCCC(n2ccnc2)C1)c1cnccn1 (stereo not given) | -4.389
Cc1nn(C)cc1C(=O)N1CCCC(c2nccn2Cc2cscn2)C1 (stereo not given) | 27.14
Cc1ncc2c(n1)C1(CCN(C(=O)C3CC3)CC1)OCC2.Cl | 134.7
Cc1cnn(CC(C)NCc2cc(=O)n3cc(C)ccc3n2)c1 (stereo not given) | 5.917
Cc1ccc(CC(=O)N2CCC(Nc3ccc(C)nn3)CC2)cn1 | 105.9
Cc1cc(C)c2c(C(=O)N(C)C)cc(-c3cnc(N)nc3)nc2c1 | -4.473

Structure (SMILES) | Percent Effect [%]
Cn1cnc2c1CCN(CC(O)c1ccc3c(c1)OCCO3)C2 (stereo not given) | 2.698
N#Cc1cc(NC(=O)c2cscn2)ccc1N1CCC(O)CC1 | -15.52
Cc1ccc(C(=O)N2C[C@@H](OCC3CCOCC3)[C@H]3OCCC[C@H]32)o1 | -9.797
CNc1cc2c(nn1)CCN(C(=O)C1CCCc3ccccc31)C2 (stereo not given) | -4.064
CN1CCN(C(=O)c2cc(NC(=O)c3ccccc3)n(C)n2)CC1 | 103.5
CCO[C@H]1COC[C@@H]1NC(=O)c1c[nH]nc1C1CCCCC1 | -0.7852
CNc1ncc(CN(C)Cc2cc(O)c3cc(F)ccc3n2)cn1 | -2.585
CC(C)n1ccnc1CN1CCCN(C(=O)CC2C=CCC2)CC1 (stereo not given) | 11
Cc1ccoc1C(=O)N1CC(C(=O)N2CCOCC2)C2(CCOCC2)C1 (stereo not given) | -39.43
Cc1cc(Br)cnc1N(C)CC1CCOC1 (stereo not given) | 110.5
CCn1nnc2c1C(COCCN(C)C)CN(Cc1ccc(C)s1)C2.O=C(O)C(F)(F)F.O=C(O)C(F)(F)F (stereo not given) | 104.1
CCN(CC)C(=O)c1ccc(Cl)c(NC(=O)c2csnn2)c1 | 102.3
Cc1cc(C)c(C(=O)N2CCC3(CCCN(CC(C)(C)C)C3)C2)[nH]1 (stereo not given) | -1
O=C(C1CC1)N1CC[C@H](c2nnc(-c3ccccc3F)o2)C1 | -4.544
COCC(=O)N[C@H]1C[C@@H](Cc2cc(CN3CCCCC3)on2)C1(C)C | 11.93
CCc1cccc(N2CCC(NC(=O)c3ccc(=O)[nH]n3)CC2)c1 | 3.328
CC1CCCN(CCNC(=O)c2ccn(-c3cccc(F)c3)n2)C1 (stereo not given) | 71.46
COc1ccccc1OCC(=O)N1CCC[C@]2(C[C@@H](OC)CO2)C1 | -30.12
c1cnn(CC2CN(Cc3noc(C4CC4)n3)CCO2)c1 (stereo not given) | -0.1842
COc1c(F)cc(-c2cccc3c2OC(CN)C3)cc1F (stereo not given) | 6.268
O=C(NCCc1nnc2n1CCC2)N(Cc1ccco1)C1CCCC1 | -12.78
O=C(Nc1ccc(I)cc1C(=O)NCCN1CCOCC1)c1ccco1 | 13.86
